This is an account of results in PubChem BioAssay (Tox21).

Assay [1] can be described thus: Nuclear factor erythroid 2-related factor 2/antioxidant responsive element (Nrf2/ARE) small molecule agonists: qHTS cell viability counter screen in human keratinocytes (AID 1919968; active = well fitted curve in the direction sought with a large enough effect in the repeat runs; an effect the other way counts as inactive or inconclusive; note: nearly all actives have a fitted effect of over 55% in size; note: potency is the fitted concentration of half-maximal effect). Summed up: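 Measured as CellTiter-Fluor fluorescence, this readout tracks cytotoxicity in the same wells as the ARE-luciferase screen. HaCaT reporter cells (1,500/well) received compounds after a 5 h pre-incubation and were exposed for 23 h.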

A short description of assay [2]: Nuclear factor erythroid 2-related factor 2/antioxidant responsive element (Nrf2/ARE) small molecule agonists: luciferase reporter gene qHTS assay in human keratinocytes (AID 1919969). Note: nearly all actives have a fitted effect of over 35% in size. Note: potency is the fitted concentration of half-maximal effect. Background: A reporter such as luciferase makes a cellular process visible.
The target in assay [3] is Gonadotropin-releasing hormone receptor (Homo sapiens) (UniProt P30968). In words: Human gonadotropin-releasing hormone receptor (GnRHR) small molecule agonists, calcium flux assay in GnRHR-HEK293 cells (AID 1920063). Note: nearly all actives have a fitted effect of over 35% in size. Note: potency is the fitted concentration of half-maximal effect. Summed up:
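Fluorescence kinetics (480 nm excitation, 540 nm emission; 3 min, 1 s steps) report calcium mobilisation in human GnRHR-HEK293 cells in agonist mode. Dye incubation: 1 h, 37 C.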

Assay [4] deals with KiSS-1 receptor (Homo sapiens) (UniProt Q969F8). In words: Human kisspeptin (KISS1R) small molecule agonists, calcium flux assay in KISS1R-HEK293 cells (AID 1920064; active = well fitted curve in the direction sought with a large enough effect in the repeat runs; an effect the other way counts as inactive or inconclusive). Summed up: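 Measures KISS1R agonism through calcium-sensitive dye fluorescence in stably transfected HEK293 cells, read for 3 min after pin-tool compound delivery; 15-point titrations in triplicate.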
In general terms: Calcium flux is commonly read through the fluorescence of an indicator in the cells.

Assay [5] in a line: G protein-coupled receptor (GPCR) small molecule agonists, calcium flux assay: HEK293 wild type cell line counter screen (AID 1920065). Summed up:
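Readout: fluorescence at 480 nm excitation/540 nm emission, sampled at 1 s intervals for 3 min. Cells had been cultured 18 h, then dye-loaded 1 h at 37 C before compound or ATP addition.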

Assay [6] can be described thus: p53 small molecule agonists, cell-based qHTS assay: qHTS cell viability counter screen (AID 1963581). Note: nearly all actives have a fitted effect of over 45% in size. Note: potency is the fitted concentration of half-maximal effect. An outline of the steps: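 In the same plates used for the p53 bla reporter, HCT-116 cells given compounds for 16 h at 37 C received CellTiter-Glo; luminescence was recorded 30 min later at room temperature.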
In general terms: In qHTS, concentration-response curves come from the screen itself.

In assay [7] the target is 5-hydroxytryptamine receptor 2A (Homo sapiens) (UniProt P28223). Kind of assay: 5-hydroxytryptamine receptor 2A (HTR2A) small molecule antagonists, cell-based qHTS assay (AID 1963586). Note: nearly all actives have a fitted effect of over 45% in size. Note: potency is the fitted concentration of half-maximal effect. Summed up: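 Antagonist-mode intracellular calcium assay: DOI (4 nM) added after 5 min compound pre-incubation at room temperature to dye-loaded HTR2A-CHO cells. Fluorescence followed for 3 min, sampled every second.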

For assay [8] the target is unchanged. Kind of assay: 5-hydroxytryptamine receptor 2A (HTR2A) small molecule agonists, cell-based qHTS assay (AID 1963587). Note: nearly all actives have a fitted effect of over 30% in size. Note: potency is the fitted concentration of half-maximal effect. Summed up: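 Kinetic calcium-flux fluorescence (2 min, 1 sec intervals) after compound addition in agonist mode. HTR2A-CHO cells were cultured 18 h, then dye-loaded 1 h at 37 C.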
Assay [9] has as its target Muscarinic acetylcholine receptor M1 (Homo sapiens) (UniProt P11229). Kind of assay: Cholinergic receptor muscarinic 1 (CHRM1) small molecule agonists, cell-based qHTS assay (AID 1963589). Note: nearly all actives have a fitted effect of over 35% in size. Summed up:
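Each compound was tested at 15 concentrations across three independent runs on dye-loaded CHO cells stably expressing human CHRM1, reading intracellular calcium fluorescence kinetically at 1 sec intervals.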

Assay [10] in a line: cAMP Responsive Elements (CRE) small molecule antagonists, cell-based qHTS assay (AID 1963591; active = well fitted inhibition curve with a large enough effect in the signal ratio in the repeat runs, not every such curve was filed as active; the % refers to the signal ratio). Summed up:
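Inhibition of NKH477-driven (0.25 uM final) CRE-beta-lactamase signal in HEK293T cells, 3 h compound exposure at 37 °C, detected by FRET substrate fluorescence.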

For assay [11], the target named is Beta-2 adrenergic receptor (Homo sapiens) (UniProt P07550). Kind of assay: Adrenergic beta2 receptor (ADRB2) small molecule antagonists, cell-based qHTS assay (AID 1963592). Note: nearly all actives have a fitted effect of over 50% in size. Note: potency is the fitted concentration of half-maximal effect. Summed up: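 Cells (CHO, stable ADRB2 overexpression) incubated 18-20hr at 37C; compounds added from DMSO; agonist mix (1nM isoproterenol, 100uM IBMX, 25uM Ro-20-1724) added; 0.5hr RT; d2-cAMP and anti-cAMP-cryptate added; 1hr RT; 665/615 nm read.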

The target in assay [12] is D(2) dopamine receptor (Homo sapiens) (UniProt P14416). Kind of assay: Dopamine D2 receptor (DRD2) small molecule agonists, cell-based qHTS assay (AID 1963594). Note: nearly all actives have a fitted effect of over 35% in size. Summed up:
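cAMP accumulation in DRD2-HEK293 cells measured by HTRF after 1 h detection; compounds added 10 min before NKH477 (200nM […]) forskolin-analogue stimulation, 30 min at room temperature, with Ro20-1724 present at 0.1 mM final.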

The target is the same in assay [13]. In words: Dopamine D2 receptor (DRD2) small molecule antagonists, cell-based qHTS assay (AID 1963595; active = well fitted inhibition curve with a large enough effect in the signal ratio in the repeat runs, with a control signal flat; the % refers to the signal ratio; note: potency is the fitted concentration of half-maximal effect). An outline of the steps:
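Readout: HTRF cAMP, cAMP-d2 competing with cellular cAMP for anti-cAMP cryptate, read after 1 h. Cells: DRD2-HEK293. Conditions: 0.1 mM Ro20-1724, 12 nM quinpirole, 200 nM NKH477, 30 min RT.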

Assay [14] can be described thus: p53 small molecule agonists, cell-based qHTS assay with human liver microsomes (AID 1963577). Note: potency is the fitted concentration of half-maximal effect. An outline of the steps: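 Fluorescence of the beta-lactamase reporter in p53RE-bla cells, detected with LiveBLAzer substrate (2 h, room temperature, dark), served as the read-out after 16 h compound exposure at 37 C with human liver microsomes and NADPH, each 0.5 mg/mL final.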

Assay [15] in a line: p53 small molecule agonists, cell-based qHTS assay with rat liver microsomes (AID 1963578). An outline of the steps: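 Cells carrying a p53 response element–beta-lactamase reporter were plated and rested 5 h, then dosed with compound in DMSO plus rat liver microsomes and NADPH, each at 0.5 mg/mL final. After 16 h at 37 C, LiveBLAzer substrate was added for 2 h.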
Assay [16] is described as follows: p53 small molecule agonists, cell-based qHTS assay with rat liver microsomes: qHTS cell viability counter screen (AID 1963580). Note: nearly all actives have a fitted effect of over 45% in size. An outline of the steps:
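HCT-116 p53RE-bla, 4,000 cells/well, 5 h pre-incubation; cpd + rat liver microsomes 0.5 mg/mL + NADPH 0.5 mg/mL (final); 16 h, 37 C; CellTiter-Glo, 30 min RT; luminescence.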

Assay [17] is described as follows: p53 small molecule agonists, cell-based qHTS assay (AID 1963582; active = well fitted activation curve with a large enough effect in the signal ratio in the repeat runs, not every such curve was filed as active; the % refers to the signal ratio). An outline of the steps:
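Compounds are pin-transferred in DMSO onto p53RE-bla cells and incubated 16 h at 37 C. The B/G FRET beta-lactamase substrate is then applied for 2 h at RT and fluorescence recorded.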

The target in assay [18] is Muscarinic acetylcholine receptor M1 (Homo sapiens) (UniProt P11229). Kind of assay: Cholinergic receptor muscarinic 1 (CHRM1) small molecule antagonists, cell-based qHTS assay (AID 1963588). Note: nearly all actives have a fitted effect of over 40% in size. An outline of the steps: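 CHRM1-CHO calcium-flux assay, antagonist mode. Cells were seeded 18 h, dye-loaded 1 h at 37 C and given compound for 5 min at RT, then acetylcholine was added at 50nM. FDSS fluorescence was read 3 min; 15 concentrations, three runs.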

A short description of assay [19]: cAMP Responsive Elements (CRE) small molecule agonists, cell-based qHTS assay (AID 1963590). Summed up: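 Cell line: CRE-bla HEK 293T; medium DMEM/10% dialyzed FBS/0.1 mM NEAA/1 mM pyruvate/25 mM HEPES; 3 h compound exposure; beta-lactamase FRET readout after 2 h substrate loading at RT.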
A short description of assay [20]: p53 small molecule agonists, cell-based qHTS assay with human liver microsomes: qHTS cell viability counter screen (AID 1963579). Note: nearly all actives have a fitted effect of over 45% in size. Note: potency is the fitted concentration of half-maximal effect. An outline of the steps: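 Cytotoxicity counter screen: p53RE-bla, 4,000 cells/well; 5 h settle, 37 C/5% CO2; cpd + HLM 0.5 mg/mL + NADPH 0.5 mg/mL (final); 16 h, 37 C; CellTiter-Glo, 30 min RT, luminescence.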

Results filed as inconclusive are left out. Active and inactive are the calls of the source. Unless noted, calls come from the whole dose curve.

Chain of Beta-2 adrenergic receptor (Homo sapiens) (P07550 whole entry, looked up): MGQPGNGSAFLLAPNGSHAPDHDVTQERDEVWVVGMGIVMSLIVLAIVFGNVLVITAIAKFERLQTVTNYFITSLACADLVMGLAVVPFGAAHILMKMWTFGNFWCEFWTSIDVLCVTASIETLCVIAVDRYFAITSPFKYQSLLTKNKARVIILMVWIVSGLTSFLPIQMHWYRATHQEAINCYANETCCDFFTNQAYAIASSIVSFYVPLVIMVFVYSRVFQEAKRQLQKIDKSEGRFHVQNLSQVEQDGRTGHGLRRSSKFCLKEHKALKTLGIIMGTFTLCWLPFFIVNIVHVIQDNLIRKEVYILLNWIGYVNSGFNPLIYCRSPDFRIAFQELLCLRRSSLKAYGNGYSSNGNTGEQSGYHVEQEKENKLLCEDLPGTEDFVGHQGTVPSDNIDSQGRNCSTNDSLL
Chain of Gonadotropin-releasing hormone receptor (Homo sapiens) (P30968 whole entry, looked up): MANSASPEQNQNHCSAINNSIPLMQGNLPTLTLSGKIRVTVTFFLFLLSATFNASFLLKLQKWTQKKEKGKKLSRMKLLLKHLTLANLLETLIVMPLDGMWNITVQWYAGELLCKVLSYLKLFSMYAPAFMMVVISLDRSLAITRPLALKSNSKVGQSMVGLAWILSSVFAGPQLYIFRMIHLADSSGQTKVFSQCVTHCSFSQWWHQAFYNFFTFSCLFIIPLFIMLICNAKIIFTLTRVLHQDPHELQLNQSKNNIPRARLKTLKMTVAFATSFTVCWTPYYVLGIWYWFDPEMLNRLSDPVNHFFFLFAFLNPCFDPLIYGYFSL
Chain of Muscarinic acetylcholine receptor M1 (Homo sapiens) (P11229 whole entry, looked up): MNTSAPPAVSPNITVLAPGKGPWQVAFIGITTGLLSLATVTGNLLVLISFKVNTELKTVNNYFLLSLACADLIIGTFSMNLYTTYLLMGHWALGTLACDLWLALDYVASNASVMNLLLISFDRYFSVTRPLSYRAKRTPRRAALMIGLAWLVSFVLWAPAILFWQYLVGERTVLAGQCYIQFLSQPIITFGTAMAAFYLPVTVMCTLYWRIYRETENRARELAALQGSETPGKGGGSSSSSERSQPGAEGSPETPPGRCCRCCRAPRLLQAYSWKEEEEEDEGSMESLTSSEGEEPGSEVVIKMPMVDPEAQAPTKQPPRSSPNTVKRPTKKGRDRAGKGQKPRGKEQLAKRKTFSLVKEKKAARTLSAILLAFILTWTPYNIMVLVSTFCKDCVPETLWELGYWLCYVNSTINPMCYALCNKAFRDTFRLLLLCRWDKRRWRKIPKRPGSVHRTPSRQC
Chain of 5-hydroxytryptamine receptor 2A (Homo sapiens) (P28223 whole entry, looked up): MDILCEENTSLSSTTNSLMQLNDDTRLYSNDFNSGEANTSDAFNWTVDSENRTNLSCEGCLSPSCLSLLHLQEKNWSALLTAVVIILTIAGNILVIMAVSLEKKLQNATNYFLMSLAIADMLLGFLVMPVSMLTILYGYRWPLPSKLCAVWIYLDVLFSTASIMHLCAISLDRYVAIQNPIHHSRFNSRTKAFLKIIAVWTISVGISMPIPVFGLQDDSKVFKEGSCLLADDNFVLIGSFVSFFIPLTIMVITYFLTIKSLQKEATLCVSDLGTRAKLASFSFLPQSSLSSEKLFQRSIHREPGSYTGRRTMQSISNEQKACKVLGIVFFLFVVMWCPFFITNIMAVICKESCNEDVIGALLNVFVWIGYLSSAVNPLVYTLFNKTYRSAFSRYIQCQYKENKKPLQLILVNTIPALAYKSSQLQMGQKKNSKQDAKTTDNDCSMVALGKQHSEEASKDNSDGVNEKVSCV
Chain of KiSS-1 receptor (Homo sapiens) (Q969F8 whole entry, looked up): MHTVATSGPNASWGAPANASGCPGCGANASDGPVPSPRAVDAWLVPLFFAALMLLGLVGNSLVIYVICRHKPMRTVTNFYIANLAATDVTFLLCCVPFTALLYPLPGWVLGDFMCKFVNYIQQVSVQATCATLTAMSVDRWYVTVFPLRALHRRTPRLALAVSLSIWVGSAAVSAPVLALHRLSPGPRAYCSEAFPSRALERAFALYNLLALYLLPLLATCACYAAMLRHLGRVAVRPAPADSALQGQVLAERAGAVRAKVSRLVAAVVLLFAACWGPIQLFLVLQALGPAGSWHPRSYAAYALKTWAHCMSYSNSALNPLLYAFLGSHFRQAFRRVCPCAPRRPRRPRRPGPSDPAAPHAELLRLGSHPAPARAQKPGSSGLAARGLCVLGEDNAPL
Chain of D(2) dopamine receptor (Homo sapiens) (P14416 whole entry, looked up): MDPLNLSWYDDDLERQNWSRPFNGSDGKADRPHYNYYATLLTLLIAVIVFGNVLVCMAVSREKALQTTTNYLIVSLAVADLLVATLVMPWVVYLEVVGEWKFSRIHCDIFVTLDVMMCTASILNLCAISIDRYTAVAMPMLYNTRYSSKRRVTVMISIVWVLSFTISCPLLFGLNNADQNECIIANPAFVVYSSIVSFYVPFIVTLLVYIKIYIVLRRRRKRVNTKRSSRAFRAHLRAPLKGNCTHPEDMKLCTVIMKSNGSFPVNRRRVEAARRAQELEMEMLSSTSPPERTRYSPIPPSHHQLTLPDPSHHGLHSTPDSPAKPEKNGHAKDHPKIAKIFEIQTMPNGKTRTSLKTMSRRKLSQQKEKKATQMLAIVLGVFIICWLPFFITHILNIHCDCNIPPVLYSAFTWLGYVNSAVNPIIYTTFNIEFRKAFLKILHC

In the case of `CCNc1nc(Cl)nc(NC(C)(C)C)n1`, the Potency entry in assay [1], in assay [2], in assay [3], in [4], in [5] and in assay [6] was “inactive” each time. The Potency result in assay [7], in [8], in [9], in assay [10], in assay [11] and in assay [12] was “inactive” in each case. Besides, the Potency entry in assay [13] is “inactive”.

With `CC(=O)C(Cl)C(=O)N(C)C` (centres undefined), the Potency result in assay [1], in assay [3], in [4], in [14], in [15] and in assay [16] was “inactive” each time. The Potency result in assay [6], in assay [17], in assay [7], in assay [18], in assay [9] and in assay [19] was “inactive” throughout. Also, the Potency result in assay [10], in assay [11], in assay [12] and in [13] was “inactive” in each case. Further, the Potency in assay [2] was 68.6 µM (active).

In the case of `CCOC(=O)/C=C(C)/C=C/C[C@@H](C)CCCC(C)C`, the Potency result in assay [1], in assay [3], in assay [4], in assay [14], in assay [15] and in [20] was “inactive” in each case. Moreover, the Potency result in assay [6], in assay [17], in assay [8], in [18], in assay [9] and in assay [19] was “inactive” each time. Also, the Potency entry in [10], in assay [11], in assay [12] and in assay [13] was “inactive” in each case. In addition, in assay [2], the Potency is 68.6 µM (active).

In the case of `COP(=O)(OC)Oc1ccc([N+](=O)[O-])cc1`, the Potency entry in assay [1], in assay [2], in assay [3], in [4], in assay [16] and in assay [6] was “inactive” in each case. Also, the Potency entry in assay [17], in assay [7], in [8], in assay [18], in assay [9] and in assay [19] was “inactive” each time. The Potency result in assay [10], in [12] and in assay [13] was “inactive” in each case. In assay [14], the Potency is 3.24 µM (active).

Consider `CC(=O)[O][Pb]([c]1ccccc1)([c]1ccccc1)[c]1ccccc1`, for which the Potency in assay [1] is 3.86 µM (active); in assay [2] it was 0.864 µM (active); in assay [3] it was 30.9 µM (active); in [20] it was 4.08 µM (active); in assay [6] it was 16.2 µM (active); in assay [8], 49 µM (active). The Potency in [13] was 4.33 µM (active). The Potency result in [4], in assay [15] and in assay [7] was “inactive” each time.

Regarding `CCN(CCO)CCn1c(Cc2ccccc2)nc2c1c(=O)n(C)c(=O)n2C`, the Potency entry in assay [1], in assay [2], in [3], in assay [4], in assay [14] and in [15] was “inactive” each time. Besides, the Potency entry in assay [20], in assay [16], in [6], in [17], in assay [7] and in assay [8] was “inactive” each time. For the same molecule, the Potency entry in assay [18], in assay [9], in assay [19], in assay [11], in assay [12] and in assay [13] was “inactive” in each case.

As to `Fc1ccc(C(OCCN2CCN(CCCc3ccccc3)CC2)c2ccc(F)cc2)cc1`, the Potency in assay [1] is 13.3 µM (active); in assay [7], 1.3 µM (active); in [11], 29.8 µM (active); in assay [13], 26.6 µM (active). The Potency entry in assay [2], in assay [3], in assay [5], in assay [14], in assay [15] and in [20] was “inactive” each time. Also, the Potency result in [16], in assay [6], in [8], in assay [18], in [9] and in [12] was “inactive” in each case.

As to `CC[C@@H](CO)NC(=O)[C@@H]1C=C2c3cccc4[nH]cc(c34)C[C@H]2N(C)C1`, the Potency entry in assay [1], in [2], in assay [3], in [5], in assay [15] and in assay [20] was “inactive” throughout. Besides, the Potency result in [16], in [6], in [17], in assay [19] and in assay [10] was “inactive” each time.

Turning to `CCCSP(=O)(OCC)Oc1ccc(Br)cc1Cl` (centres undefined), the Potency entry in assay [1], in assay [2], in assay [3], in [5], in [20] and in assay [16] was “inactive” throughout. Besides, the Potency result in [6], in assay [7], in assay [8], in assay [18], in assay [9] and in [19] was “inactive” throughout. In addition, the Potency entry in assay [10], in assay [11], in assay [12] and in assay [13] was “inactive” throughout.
